Screening data deposited in PubChem BioAssay by National Center for Advancing Translational Sciences (NCATS).
GLP1R ag = GLP-1 receptor (human) agonism. HEK293 GLP-1R CRE-luciferase, luminescence, 4-6 h; cells express a hypersensitive GLP-1R form. P43220. Potency, µM (highest dose often 45.6 µM), without a hit: at the top dose activation, most hits filed as activators. 380,000 compounds, 0.007% hits; note: % of control where 0% means no effect
Glioma ERSR ind = ER stress response induction in glioma; U87-MG GRP78 promoter luciferase reporter, 16 h; Potency, µM, for the others: at the top dose activation, hits mostly activators; AID 602332; 420,000 compounds, 0.02% hits; note: series mostly up to about 76 µM; % of control where 0% means no effect; nearly all actives have a fitted effect of over 35% in size
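Stably transfected U87-MG human glioma cells carrying a GRP78-based luminescent sensor were seeded at 1000 cells/well, pin-dosed with compounds and incubated 16 h. Luciferase reagent was then added, and end-point luminescence was read after 10 min at room temperature.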
PTHR1 ag = agonists of human PTHR1 parathyroid hormone receptor | HEK293 GP2 PTHR1 cells, GloSensor cAMP luminescence, 1 h | Potency, µM (doses to about 115 µM), for inactives: at the top dose activation, actives largely listed as activators | 410,000 compounds, 0.075% hits | AID 743266; note: nearly all actives have a fitted effect of over 55% in size
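HEK-293-derived GP2 cells expressing PTHR1 and a GloSensor cAMP reporter, 3,000/well, plated overnight, given luciferin plus IBMX (each 0.5 mM as added) for 1 h at 37 °C, then compound for 1 h at 37 °C. Luminescence was read after 15 min at room temperature.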
GLS inh = glutaminase GLS (human) inhibition; AID 624170; GLS enzymatic activity, qHTS titration; Potency, µM (series often up to 45.5 µM), inactives show top-dose activity change, negative = inhibition, hits mostly inhibitors; O94925; 410,000 compounds, 0.21% hits; note: % is set by controls: 0 for no effect and ±100 for the full control effect
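hKGA in 45 mM KH2PO4 pH 8.2, 0.02% Tween-20 with pin-transferred compounds; 1 mM L-glutamine (stock) plus glutamate oxidase/HRP/Amplex Red coupling added. Fluorescence read initially and after 30 min at RT.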
12-LOX inh = ALOX12 (human) lipoxygenase inhibition; purified 12hLO, xylenol orange hydroperoxide absorbance; 580,000 compounds, 1.1% hits; Potency, µM (series often up to 108 µM), for inactives: at the top dose activity change, negative = inhibition, hits mostly inhibitors; P18054; AID 1671190; note: % is set by controls: 0 for no effect and ±100 for the full control effect
Target sequence (P18054 whole entry, looked up): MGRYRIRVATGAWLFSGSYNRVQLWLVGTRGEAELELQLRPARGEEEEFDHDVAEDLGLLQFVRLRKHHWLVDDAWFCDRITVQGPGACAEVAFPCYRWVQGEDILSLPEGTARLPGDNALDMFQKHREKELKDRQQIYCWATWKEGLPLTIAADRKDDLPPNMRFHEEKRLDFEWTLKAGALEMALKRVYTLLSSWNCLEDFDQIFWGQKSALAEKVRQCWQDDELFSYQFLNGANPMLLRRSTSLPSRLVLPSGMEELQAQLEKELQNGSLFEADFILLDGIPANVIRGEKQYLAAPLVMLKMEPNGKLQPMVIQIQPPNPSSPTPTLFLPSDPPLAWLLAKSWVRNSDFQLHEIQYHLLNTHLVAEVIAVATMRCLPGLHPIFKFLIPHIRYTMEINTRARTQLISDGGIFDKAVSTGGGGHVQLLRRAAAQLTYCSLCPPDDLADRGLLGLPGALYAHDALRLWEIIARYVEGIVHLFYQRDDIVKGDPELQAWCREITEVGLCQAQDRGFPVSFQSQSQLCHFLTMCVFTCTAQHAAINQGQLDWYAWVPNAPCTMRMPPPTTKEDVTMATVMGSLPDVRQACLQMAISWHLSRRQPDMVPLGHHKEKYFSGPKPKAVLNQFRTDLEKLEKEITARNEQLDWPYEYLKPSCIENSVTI
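Purified human 12hLO at 150 nM in 25 mM Hepes, 0.01% Triton X-100, pH 7.0, preincubated 15 min at room temperature with compound. Reaction started with 40 uM arachidonic acid, 30 min at room temperature. Hydroperoxide measured by Fe-xylenol orange, 573/405 nm absorbance ratio.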
GLP1R inv ag = GLP-1 receptor (human) inverse agonism; HEK293 GLP-1R CRE-luciferase, luminescence, 24 h; GLP-1R form is constitutively active; P43220; 410,000 compounds, 1.6% hits; AID 624417; Potency, µM (doses to about 38.3 µM), for inactives: at the highest dose activity change, negative = inhibition, hits mostly inhibitors; note: % is set by controls: 0 for no effect and ±100 for the full control effect; nearly all actives have a fitted effect of over 55% in size
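Seeding at 200 cells/uL, 12 h culture, 24 hr compound treatment, then luciferase reagent and a luminescence read; cells are HEK293 stably expressing a constitutively active GLP-1R plus cAMP-responsive luciferase.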
* = called active by the depositor; i = inactive; ? = inconclusive; . = no result shown; ! = not confirmed by another sample; [ ] = dose if it differs, or a comment. Sampled rows, rich in hits. Any-hit rate of the full collection: about 2.3%. Calls come from the whole dose curve; as a rule, active = well fitted curve in the direction sought with a large enough effect; inconclusive = small, poorly fitted or top-dose-only effect, or another doubt; inactive = no such curve, though single readings can be large; an effect the other way counts as inactive or inconclusive. Potency is the fitted concentration of half-maximal effect.

SMILES | GLP1R ag | Glioma ERSR ind | PTHR1 ag | GLS inh | 12-LOX inh | GLP1R inv ag
Cc1cc(Nc2cccc(F)c2)nc(NCc2ccccc2)n1 | 5% | -7% | -9% | -2% | ? | ?
CCOc1ccc(-c2cc(OC(=O)c3ccc(OC)cc3)c3c(C)oc(C)c3c(=O)c2)cc1 | -5% | -1% | i | 1% | 5% | -25%
COC(=O)C1=C(C)NC(=O)NC1c1ccc(C(=O)OC)cc1 (stereo unspecified) | . | . | . | . | 6% | .
CCOC(=O)C1=C(O)c2ccccc2C(=O)/C1=C\c1ccc(C)cc1 | 4% | -13% | -40% | -20% | 10µM* | -30%
Cc1cccc(N2C(=O)CSC23C(=O)N(CC(=O)NCc2ccccc2Cl)c2ccccc23)c1 (stereo unspecified) | 2% | -5% | -14% | -1% | -14% | 10µM*
CC[C@H]1OC(=O)[C@H](C)C(=O)[C@H](C)[C@@H](O[C@H]2O[C@H](C)C[C@H](N(C)C)[C@@H]2O)[C@](C)(OC)C[C@@H](C)C(=O)[C@H](C)[C@H]2N(CCCCn3cnc(-c4cccnc4)c3)C(=O)O[C@]12C | . | . | . | . | 4.9µM* | .
S=C1NC2=C(CCC/C2=C\c2ccccc2)C(c2ccccc2)N1 (stereo unspecified) | 2% | -3% | i | -15% | ? | 3%
CC(CN1CCNCC1)(NS(=O)(=O)c1ccccc1)c1ccccc1 (stereo unspecified) | -6% | -3% | 9%[57.5 µM] | -24% | 127% | 3.5µM*
O=C1CC(O)(c2ccccc2)C(c2ccccc2)=C1c1ccccc1 (stereo unspecified) | -5% | -2% | -33% | -28% | -17% | 10µM*
N#Cc1c(NC(=O)CN2CCNC(=O)C2)sc2c1CCCCC2 | . | . | . | . | 5% | .
CCN(CC(=O)Nc1ccc(NC(C)=O)cc1)Cc1coc(-c2ccccc2)n1 | . | . | . | . | 53% | .
Cc1ccccc1NC(=S)NCCO | 2% | 1% | -10% | 19% | -2% | 13%
Cc1nc2cc(NC(=O)c3cccc(Cl)c3Cl)ccc2o1 | . | . | . | . | -5% | .
COc1ccc2cc(C(=O)Nc3cc(C)ccn3)c(C)nc2c1 | . | . | . | . | 3% | .
Cc1ccc(Nc2cc(C)nc3ccccc23)c(C)c1 | 6% | -6% | -5% | 12% | 0% | 10µM*
Cc1ccc(NC(=O)Cc2nnc(SCC(=O)c3ccc(C#N)cc3)n2C)cc1 | . | . | . | . | -21% | .
O=C(CSc1nnnn1-c1ccccc1)Nc1ccc(N2CCOCC2)c(Cl)c1 | 4% | -6% | -12%[57.5 µM] | 0% | ? | -9%
Clc1ccc(-n2ncc3c(NCc4ccco4)ncnc32)cc1 | 2% | 10% | -82% | . | ? | -2%
COc1ccccc1/C=C/C=C(\C#N)C(=O)NC(C)c1ccccc1 (stereo unspecified) | 13% | 3% | -8% | -3% | -23% | 11µM*
CCc1ccc(NC(=O)CSC2=Nc3ccccc3C3=NC(CC(=O)NCc4cccs4)C(=O)N23)cc1 (stereo unspecified) | . | -1% | -21% | 7% | -26% | 11%
COc1ccc(C(=O)NC(=S)Nc2ccc(N3CCOCC3)cc2)cc1Cl | 13% | -2% | -14% | 21% | 16µM* | ?
CC(C)CCn1c(COc2ccccc2)n[nH]c1=S | -1% | -5% | -17% | -3% | 16µM*! | -7%
O=C(/C=C/c1ccccc1)CC(O)(c1ccccc1)C(F)(F)F (stereo unspecified) | -6% | ? | -13%[57.5 µM] | 5% | 6% | 11µM*
COCCNC(=O)CN1CCN(c2cc(-c3nc4ccccc4s3)c3ccccc3n2)CC1 | . | . | . | . | -16% | .
Cc1ccc2nc(-c3ccccc3F)c(Nc3ccc(Cl)cc3)n2c1 | . | -2% | -34% | 14% | ? | 11µM*
SMILES | GLP1R ag | Glioma ERSR ind | PTHR1 ag | GLS inh | 12-LOX inh | GLP1R inv ag
Cc1cccc(NC(=O)NCc2ccc3c(c2)cc(C)n3C)c1 | 0% | -2% | 0% | -5% | ? | 5%
Oc1ccc(C[C@H]2CNC(=S)N2CC2CCCN2C[C@H](Cc2ccccc2)N2C[C@H](Cc3ccc(O)cc3)N(CC3CCCCCC3)C2=S)cc1 (stereo partly specified) | -2% | 5% | 7% | 8% | 11µM* | ?
CN1/C(=C\C(=O)CN2CCN(C(c3ccccc3)c3ccccc3)CC2)C(C)(C)c2ccccc21 | . | . | . | . | 10µM* | .
Cc1ccc(C(=O)Oc2cccc(Cl)c2)cc1 | . | . | . | . | 8% | .
COc1ccccc1Nc1nc(N)nc(CN2CCN(c3ccccc3F)CC2)n1 | -5% | -5% | i | 11% | -4% | ?
NC(=O)c1cc(N)ccc1N1CCCC1 | -7% | -5% | 2% | 54% | ? | 1%
O=C(O)c1cc2c(ccc3ccccc32)o1 | -1% | -3% | i | 8% | -10% | 8%
CS(=O)(=O)N1CCc2cc(C(=O)Nc3ccc(Cl)c(C(F)(F)F)c3)ccc21 | . | -1% | -24% | -9% | -16% | 10µM*
COc1ccc2c(C)c(CC(=O)NC3CC(C)(C)NC(C)(C)C3)c(=O)oc2c1OC | . | . | . | . | 0% | .
O=c1[nH]c(Nc2ccccc2)nc2nccc(-c3ccco3)c12 | . | . | . | . | 35µM* | .
O=c1c(Cc2ccc(F)cc2)c(O)ccn1Cc1cccc(Cl)c1 | -10% | -5% | -18% | 2% | -7% | 7.9µM*
CCCOc1ccc(C2NC(=S)NC(c3ccccc3)=C2C(=O)Nc2ccc(C)cc2)cc1OC (stereo unspecified) | -4% | -4% | 0% | ? | 32µM* | -21%
CC(C)=CCc1c(O)cc(O)c2c1O[C@H](c1ccccc1)CC2=O | . | 1% | . | . | . | .
Clc1cccc(CN2CCc3c([nH]c4ccccc34)C2)c1 | -1% | 5% | ? | 3% | i | ?
CCc1ccc(NC(=O)CO/N=C(\C)c2cc3ccccc3o2)cc1 | 15% | 2% | -14% | -2% | -13% | 11µM*
Cc1oc(-c2cccs2)nc1CC(=O)N(Cc1ccc(C(F)(F)F)cc1)C1CC1 | . | . | . | . | -8% | .
CCN1C(C(=O)c2ccccc2)=C(OC(=O)c2ccccc2OC)c2ccccc2S1(=O)=O | . | -7% | -51% | 20% | -15% | 10µM*
O=C(Nc1ccc2[nH]c(=O)[nH]c2c1)c1nn(-c2ccccc2Cl)c2c1CCCC2 | . | . | . | . | -3% | .
COCCSc1ccccc1C(=O)Nc1cccnc1 | -1% | -4% | i | -3% | 22µM* | 12%
COC(=O)c1ncoc1-c1ccccc1C(=O)N1CCN(c2ccccc2)CC1 | . | . | . | . | 2% | .
Cc1ccc(NC(=O)/C(=C/c2ccco2)c2ccccc2)c(C)c1 | 1% | -4% | -12% | 2% | -3% | ?
NNC(=O)c1cc2c(ccc3ccccc32)o1 | 1% | 9% | ? | 22µM* | -7% | -16%
CN(Cc1ccccc1)C(=O)Cn1c(=O)n(C)c2ccccc21 | . | . | . | . | 38% | .
CCOC(=O)COc1ccc(C2NC(C(=O)O)CS2)cc1 (stereo unspecified) | -21% | 2% | i | 1% | 32µM* | 19%
